Data published in PubChem BioAssay AID777 (Sanford-Burnham Center for Chemical Genomics, 2007).
Hit rate of the full screen: of about 96,000 compounds, about 19,000 (20%) were called active.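 Rule for the calls: active = blocking of liver enzyme CYP2C9 beyond about 50% at 5 µM (limit read from the data); inactive = the rest.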 Only a sample is shown.

What follows are molecules tested against Cytochrome P450 2C9 (Homo sapiens) (UniProt P11712) (assay: blockers of cytochrome P450 2C9 activity – biochemical, luminescence, ADME assay, primary screen (AID 777)). Details: CYP2C9 Supersomes, luciferin-H conversion, at 5 µM, stronger effect = higher value.
Cytochrome P450 2C9 (Homo sapiens), sequence (P11712 whole entry, looked up): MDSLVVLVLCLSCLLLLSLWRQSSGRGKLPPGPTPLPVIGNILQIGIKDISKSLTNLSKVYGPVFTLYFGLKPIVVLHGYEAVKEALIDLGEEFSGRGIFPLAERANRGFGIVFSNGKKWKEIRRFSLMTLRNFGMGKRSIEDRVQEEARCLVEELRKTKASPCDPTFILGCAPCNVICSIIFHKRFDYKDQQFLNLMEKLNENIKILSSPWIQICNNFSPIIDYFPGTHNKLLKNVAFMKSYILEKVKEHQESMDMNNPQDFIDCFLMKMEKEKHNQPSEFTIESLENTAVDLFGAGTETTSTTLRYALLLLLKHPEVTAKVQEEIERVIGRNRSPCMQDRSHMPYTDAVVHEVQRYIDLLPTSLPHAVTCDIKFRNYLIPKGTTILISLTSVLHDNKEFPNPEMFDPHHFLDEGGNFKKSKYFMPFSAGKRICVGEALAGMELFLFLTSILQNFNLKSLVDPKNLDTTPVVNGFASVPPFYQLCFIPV

inhibition, active:
Cc1ccc(S(=O)(=O)C(C#N)c2nc3ccccc3nc2N2CCCC2)cc1C (stereo not drawn) 93.4%
Cc1onc(-c2ccccc2)c1C(=O)Nc1ccccc1C#N 62.8%
Cc1nnc(NC(=O)Cn2c(=O)sc3ccccc32)s1 67.6%
O=C(Nc1ccccc1)O/N=C1\CCCCC1c1ccc([N+](=O)[O-])cc1[N+](=O)[O-] (stereo not drawn) 63.3%
O=C(CN1C(=O)CC(c2ccccc2)=Nc2ccccc21)NC1CCCCC1 52.3%
COc1ccc(CCNC(=O)CSc2nnc(-c3cccc(F)c3)o2)cc1OC 81.2%
Cc1ccc(C(=O)Nc2nnc(-c3ccncc3)s2)o1 93.1%
Cc1cccc(Cn2c(SCCO)nc3c2c(=O)n(C)c(=O)n3C)c1 54%
CCC(c1nnnn1Cc1ccco1)N(Cc1cc2cc(OC)ccc2[nH]c1=O)C1CCCCC1 (stereo not drawn) 58.2%
COc1ccc(N(C(=O)c2cccnc2)S(=O)(=O)c2ccc3c(c2)n(C)c(=O)n3C)cc1 86.2%
COc1ccc(-c2c(C(C)=O)c(C)nc3sc4c(=O)n(-c5ccc(C)cc5)nnc4c23)cc1 85.6%
CCOc1ccc(C(C)C)cc1S(=O)(=O)n1nc(C)cc1C 91.3%
CC(Sc1nc2ccccc2c(=O)n1Cc1ccco1)C(=O)c1ccccc1 (stereo not drawn) 88.2%
Cc1ccc(NC(=O)CN(C)S(=O)(=O)c2cnc[nH]2)cc1C 93.7%
Cc1ccc(NC(=O)N2CCC(c3nc4c(nnn4Cc4c(F)cccc4Cl)c(=O)[nH]3)CC2)cc1 87.7%
C=CCNC(=O)c1sc(SC)cc1-c1ccc(Cl)cc1 64%
Cc1c(Br)c([N+](=O)[O-])nn1C(C)C(=O)Nc1nccs1 (stereo not drawn) 73.2%
COc1ccc(C(=O)c2c(C)oc3cc([N+](=O)[O-])c(O)c([N+](=O)[O-])c23)cc1 79.8%
Cc1nc(Nc2ccc3c(c2)OCCO3)c2nnn(Cc3ccccc3Cl)c2n1 93.2%

inhibition, inactive:
Cc1cc(C)c(S(=O)(=O)N2C=CC(C(F)(F)F)=NCC2)c(C)c1 13.2%
Cc1ccnc(N2CCC(C(=O)NC3CCCCCC3)CC2)n1 -45.1%
CCOC(=O)C1CCN(C(=O)CSc2cc(=O)n(C)c3ccccc23)CC1 18.3%
Cc1cccn2c(=O)c3cc(C(=O)N4COCC4(C)C)n(C)c3nc12 -0.4%
COCCCNC(=O)COc1cc(C)c(Cl)c(C)c1 -73.4%
CCCOn1c(-n2nc(C)cc2C)nc2ccccc2c1=O 11.3%
Clc1ccccc1CSc1nnc(-c2ccco2)c(-c2ccco2)n1 38.8%
COc1ccccc1C1=Nc2cccc3cccc(c23)N1 24%
COC(=O)Nc1c(C)n(C)n(-c2ccccc2)c1=O -15.1%
COc1ccc(CCN(Cc2cc3cccc(C)c3[nH]c2=O)C(=O)N2CCCC2)cc1OC 32.5%
COC(=O)c1cc(OC)c(OC)cc1NC(=O)CSc1ccc(C)cc1 21.1%
Cn1c(=NC(=O)C2CC2)sc2cc(F)cc(F)c21 -15.8%
CCCN1Cc2cccc(C(=O)NCc3ccccc3)c2C1=O 16.3%
Cc1nnc(SCC(=O)N2CCc3ccccc3C2)s1 0%
CC(=O)NS(=O)(=O)c1ccc(NC(=O)/C=C/c2ccccc2Cl)cc1 12.7%
COc1ccc2oc(C)c(NC(C)=O)c2c1 -8.9%
CC(=O)Nc1ccc(S(=O)(=O)NCCc2ccccc2)cc1 49.5%
COc1ccccc1CSc1nc2ccccc2[nH]1 43.6%
O=C(Cn1c(=O)sc2ccccc21)Nc1ccc2c(c1)OCCO2 7%
NS(=O)(=O)c1ccc(CCNC(=O)Nc2ccc(Cl)cc2)cc1 30.4%
COc1ccc(C(=O)Nc2cc(C)ccc2NC(=O)COc2ccccc2)cc1 6.9%
COc1ccc(C(=O)Nc2ccccc2C(=O)N/N=C/c2ccccc2OC)cc1 -11.9%
CCCC(C(=O)N1CCOCC1)N1C(=O)C2C3C=CC(C3)C2C1=O (stereo not drawn) -2.2%
O=C(Nc1ccc(F)c(Cl)c1)C1CCN(S(=O)(=O)c2cccnc2)CC1 9.3%
CCOC(=O)/C=c1\s/c(=C\c2ccccc2OC)c(=O)n1CC(=O)N1CCOCC1 2%
COc1ccc(C(=O)Cc2cnn(-c3ccccc3)c2)c(O)c1 5%
Cc1ccc2[nH]c(=O)c(COC(=O)c3ccccn3)cc2c1 8.6%
O=C(NCC(F)(F)F)Nc1nnc(C(F)(F)F)s1 -13.1%
CC(C)c1nc2oc3c(N4CCN(C)CC4)ncnc3c2c2c1CCC2 24%
CC(C)c1ccc(NC(=O)NC2CCCCC2)cc1 -33.8%
O=C1OC(c2ccc(Cl)cc2)=N/C1=C\c1cccnc1 18.2%
NC(=NC(=O)c1ccccc1)C1=C(O)CCC1=O 0%
c1n[nH]c(NCc2ccc3c(c2)OCO3)n1 1%
c1ccc(-c2nccc(-c3ccc(-n4cnc5ccccc54)cc3)n2)nc1 22.6%
CCC(C)NC(=O)N[C@@H](CCSC)C(=O)O (stereo partly drawn) 8.8%
CCOc1cc2c(cc1OCC)C(C(=O)O)C(c1ccc(OC)c(O)c1)N(C)C2=O (stereo not drawn) -10%
O=C(c1ccco1)N1CCN(C(=O)C2CCCN(S(=O)(=O)c3cccc4nsnc34)C2)CC1 (stereo not drawn) 12.6%
CCn1c2ccccc2c2cc(NC(=S)N3CCOCC3)ccc21 -46.3%
CC(NC(=O)c1cc(-c2ccccc2)on1)c1ccccc1 (stereo not drawn) -23.7%
COc1ccc(CNC(=O)C2CCN(S(=O)(=O)N3CCOCC3)CC2)cc1 -2.7%
CCOC(=O)c1c(CN2CCOCC2)n(-c2ccccc2)c2ccc(O)cc12 38.1%
Cc1cccc(NC(=O)C2CCCN2S(=O)(=O)c2ccc(F)cc2)c1C (stereo not drawn) -147%
COc1ccc(N2CCN(CCNC(=O)CCN3C(=O)COc4ccccc43)CC2)cc1 -2.8%
CC1(C)Cc2cccc(OCC(N)=O)c2O1 -6.4%
COc1ccc(C)cc1NC(=O)CSc1nc(SC)ns1 -3.2%
Cc1ccc(SCc2cc(=O)[nH]c(N3CCCCC3)n2)cc1 14.9%
CC1CCCCN1CC(=O)NCc1ccc2c(c1)OCO2 (stereo not drawn) -6.6%
O=C(c1ccc2c(c1)OCO2)N1CCN(C(=O)c2ccco2)CC1 15.8%
Cn1c(=O)cc(OCCCC(=O)N2CCN(Cc3ccc4c(c3)OCO4)CC2)c2ccccc21 9.3%
CC(C)COC(=O)c1ccc(NC(=O)C2C3C=CC(C3)C2C(=O)O)cc1 (stereo not drawn) 29.9%
Cc1cc(Cl)c(S(=O)(=O)Nc2ccc3c(c2)OCCO3)cc1OCC(N)=O 19.9%
CCCCCOC(=O)c1ccc(N2C(=O)C3C4C=CC(C4)C3C2=O)cc1 (stereo not drawn) 46.3%
O=C1C=C(c2ccc(Cl)cc2)C(=O)N1Nc1ccccc1 45.5%
CCC(=O)c1ccc(OCC(O)CN2CCN(c3cccc(C(F)(F)F)c3)CC2)cc1 (stereo not drawn) 22%
CC(C)NC(=O)c1ccccc1S(=O)c1ccccc1C#N (stereo not drawn) -1.3%
CCc1c(C)nc2cc(C)[nH]n2c1=O 16.4%
O=C(Cn1c(-c2cncs2)nc2ccccc21)NC1CCCC1 2.4%
CC(=O)Nc1ccc(S(=O)(=O)N2CCC(N(C)CCC(C)C)CC2)cc1 19.4%
O=C(CCN1C(=O)C2C3C=CC(C3)C2C1=O)Nc1ccccc1F (stereo not drawn) -2.2%
CS(=O)(=O)N1CCCC(C(=O)N2CCOCC2)C1 (stereo not drawn) -11.8%
O=C(N/N=C/c1ccsc1)c1cc(O)cc(O)c1 5.4%
CCOC(=O)c1[nH]c2ccc(OC)cc2c1NC(=O)CCN1CCN(Cc2ccccc2)CC1 11.4%
CCC(C)(C)n1nnnc1C(c1ccccc1OC)N1CCSCC1 (stereo not drawn) 17%
COc1ccc(C(=O)CN2C(=O)NC(C)(c3ccc(C)cc3)C2=O)cc1OC (stereo not drawn) 17.2%
O=C1CC(c2cccc(F)c2)C2=C(CCCC2=O)N1 (stereo not drawn) 12.1%
CCC(=O)N(Cc1cc2cc(OC)ccc2[nH]c1=O)c1ccccc1C 36.4%
O=C1CC(Sc2ncn[nH]2)C(=O)N1c1ccccc1 (stereo not drawn) -21.9%
CCc1ccccc1NC(=O)c1cccs1 -6.7%
CCOC(=O)N1CCN(CC(=O)Nc2cc(C)nn2-c2nc3ccccc3s2)CC1 25.8%
COc1ccc(NC(=O)CC2COc3ccccc3O2)c(OC)c1 (stereo not drawn) 5.9%
N/C(=N\OC(=O)Nc1ccc(Cl)c(Cl)c1)c1ncc(C(F)(F)F)cc1Cl -6.7%
CCn1c(C)nc2c1C(=O)c1ccccc1C2=O -0.9%
Cc1noc(C)c1CSCC(=O)Nc1nc2ccc(Oc3ccccc3)cc2s1 44.1%
COc1ccccc1-c1nc(C(F)(F)F)c(OC)o1 17%
CCOC(=O)C1=C(CSc2nccn2C)NC(=O)NC1c1ccc(OC)cc1 (stereo not drawn) 17.2%
COC(=O)C(C)N(C#N)c1nc(C)nc(C)n1 (stereo not drawn) -136%
CCCn1c(C)cc(C(=O)COC(=O)c2c(C)nn(-c3ccccc3)c2C)c1C -31.1%
CCCn1c(=NC(C)=O)c(C(=O)OCC)cc2c(=O)n3ccccc3nc21 17.1%
CC(=O)Nc1ccc(S(=O)(=O)N2CCCC2C(=O)O)cc1 (stereo not drawn) -11.7%
